This is part of a sample that, as a whole, favours compounds with a hit. Of some 79,000 tested, about 15% had one in any assay. Cut-off read from the data, not from the text of the source: active = growth inhibition above about 70%; inactive = the rest.
Key:
[1] = NCI Yeast Anticancer Drug Screen. Data for the rad50 strain (AID 155);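 note: 0% = growth of vehicle-only cultures of the same strain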; details: S. cerevisiae rad50 strain growth inhibition; at 50.0 µM; stronger effect = higher value
Procedure, shortened: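 Genetically altered yeast (DNA repair pathway); compound treatment; growth inhibition vs vehicle ctrl.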

[2] = NCI Yeast Anticancer Drug Screen. Data for the mec2-1 strain (AID 157); details: S. cerevisiae mec2-1 strain, at 50.0 µM, stronger effect = higher value
Procedure, shortened: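 Strain: mec2-1 (DNA repair/cell cycle alteration). Compound exposure, then growth measured; inhibition expressed relative to vehicle.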

[3] = NCI Yeast Anticancer Drug Screen. Data for the sgs1 mgt1 strain (AID 161);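 note: 0% = growth of cultures given vehicle only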; details: S. cerevisiae sgs1 mgt1 strain, at 50.0 µM, stronger effect = higher value
Procedure, shortened: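 Genetically altered yeast, compound exposure, growth inhibition relative to vehicle.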

[4] = NCI Yeast Anticancer Drug Screen. Data for the cln2 rad14 strain (AID 165);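 note: 0% = growth equal to vehicle treated cultures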; details: S. cerevisiae cln2 rad14 strain, at 50.0 µM, stronger effect = higher value
Procedure, shortened: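 Compounds are applied to the cln2 rad14 yeast strain, and growth is then compared with that of vehicle-treated cultures to give inhibition.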

[5] = NCI Yeast Anticancer Drug Screen. Data for the bub3 strain (AID 167); details: S. cerevisiae bub3 mutant strain, at 50.0 µM, stronger effect = higher value
Procedure, shortened: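 Yeast carrying a defined mutation is treated with each compound, and growth is compared with that of vehicle-exposed cells to give inhibition.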

[6] = NCI Yeast Anticancer Drug Screen. Data for the mlh1 rad18 strain (AID 175); details: S. cerevisiae mlh1 rad18 strain growth inhibition; at 50.0 µM; stronger effect = higher value
Procedure, shortened: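 Read-out is yeast growth inhibition, calculated against vehicle-only controls. The compound was applied to a strain engineered with DNA damage repair alterations.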

Measured: growth inhibition

CC(=O)NNC(=S)N/C=C(\C#N)S(=O)(=O)c1ccc(C)cc1
inactive: [1] -44.5% | [2] -26.4% | [3] -35.5% | [4] -61.3% | [5] -25.8% | [6] -37.6%

CCCCCCSc1ccc([N+](=O)[O-])cc1[N+](=O)[O-]
inactive: [1] 4.95% | [2] -6% | [3] -10.6% | [4] -6.8% | [5] 24.9% | [6] -21.1%

COc1ccc(C(CCOS(=O)(=O)c2ccc(Br)cc2)(c2ccc(OC)cc2)c2ccc(OC)cc2)cc1
inactive: [1] 0.9% | [2] 12.8% | [3] -13.1% | [4] -23.6% | [5] 0% | [6] 15.6%

CCCCCCCCCCCCCCCCCCCCCC
inactive: [1] -28.1% | [2] -26.1% | [3] -8.7% | [4] 0% | [5] -25.9% | [6] -18.1%

CCN(Cc1ccc(C(=O)OC)cc1)c1cccc(NC(C)=O)c1
inactive: [1] 33.5% | [2] 6.7% | [3] 29.9% | [4] -9.7% | [5] 20.3% | [6] 34%

O=C(O)COc1cc([N+](=O)[O-])c(Cl)cc1Cl
inactive: [1] 7.75% | [2] -11.9% | [3] 18.6% | [4] 15.6% | [5] -1.4% | [6] 20.6%

O=C(Nc1c[nH]c(=O)[nH]c1=O)Oc1ccccc1
inactive: [1] -5.65% | [2] -6.7% | [3] -4.8% | [4] -1% | [5] -50% | [6] 5.05%

CCCCC1SCC(=O)N1c1nncs1 (stereo not drawn)
inactive: [1] 6.35% | [2] 24% | [3] 5.4% | [4] -3.8% | [5] 16.7% | [6] -3.2%

CCOC(=O)CS(=O)(=O)CS(=O)(=O)CC(=O)OCC
inactive: [1] 10% | [2] 8.35% | [3] 7.85% | [4] 5.55% | [5] 9.95% | [6] 7.25%

O=[N+]([O-])c1ccc(-c2csc(N=Nc3c(O)[nH]c4ccccc34)n2)cc1
inactive: [1] -31.2% | [2] -20.2% | [3] -22.4% | [4] -16.7% | [5] -31.4% | [6] -46.4%

Cc1ccc(S(=O)(=O)O/N=C2\CCC\C2=C/c2ccccc2)cc1
inactive: [1] 7.65% | [2] -2.25% | [3] 26% | [4] 14.6% | [5] -8.55% | [6] 23.8%

Cc1cnc2ccccc2c1
inactive: [1] -12.2% | [2] -2.15% | [3] -5.45% | [4] 4.35% | [5] 0.45% | [6] 2.8%

COc1ccc2c(c1)C1=C(CC2)C(=O)OC1=O
inactive: [1] -0.9% | [2] 11.7% | [3] 28.5% | [4] 2.8% | [5] 5.05% | [6] -4.85%

Cc1ncc(CO)c(CN)c1O
inactive: [1] -0.55% | [2] -21.4% | [3] -38% | [4] -23.4% | [5] -28.4% | [6] -1.75%

COC(=O)[C@H]1C=C[C@@H](C)n2c(=O)c3cc4ccccc4cc3c(=O)n21
inactive: [1] -21.2% | [2] -1.55% | [3] -18.9% | [4] -7.95% | [5] -24% | [6] -18.2%

COC(=O)c1cc(Cl)ccc1OCC(=O)NCc1ccc(Cl)cc1
inactive: [1] 9.1% | [2] -3.3% | [3] 11.8% | [4] -5.85% | [5] -26.1% | [6] 12.1%

COc1ccc(C(C)=O)cc1C=O
inactive: [1] 1.4% | [2] 9.65% | [3] -2.65% | [4] -13.2% | [5] -20.1% | [6] 16.2%

CC(/C=N/NC1=NCCCCN1)=N\NC1=NCCCCN1
inactive: [1] -4.95% | [2] -16% | [3] -15.6% | [4] 8.8% | [5] -10.6% | [6] -16.4%

O=[N+]([O-])c1ccc(Cl)c(N=Nc2ccccn2)c1
inactive: [1] 20.2% | [2] -14.9% | [3] 21.4% | [4] -36.9% | [5] -10% | [6] 18.6%

CCOC(=O)C(Cc1ccc([N+](=O)[O-])cc1)(Cc1ccc([N+](=O)[O-])cc1)C(=O)OCC
inactive: [1] -8.9% | [2] -0.75% | [3] -15.3% | [4] -8.95% | [5] -25.6% | [6] -17.2%

CCOC(=O)c1c[nH]c2ccc(-c3ccccc3)cc2c1=O
inactive: [1] 4.65% | [2] 39.8% | [3] 4.6% | [4] 20.4% | [5] 40.7% | [6] 24.9%

CCC(C#N)NC(=O)NC(C#N)CC (stereo not drawn)
inactive: [1] 0.75% | [2] 14.6% | [3] -9.7% | [4] -1.6% | [5] -16.9% | [6] -42.1%

C=CS(=O)(=O)CCCCCCCCCCCCCCCCCC
inactive: [1] -2.35% | [2] 10.7% | [3] -18.4% | [4] -12.8% | [5] 5.3% | [6] 8.9%

CCCCN1C(=O)C(NC(C)=O)C1COC(C)(C)C (stereo not drawn)
inactive: [1] -21.9% | [2] -5.2% | [3] -28.4% | [4] -8.65% | [5] -28.1% | [6] -35.5%

O=S(=O)(Cl)c1c(F)c(F)c(F)c(F)c1F
inactive: [1] -31.3% | [2] -41.1% | [3] -19.9% | [4] 24.1% | [5] -0.25% | [6] -21.4%

CC12CCC3c4ccc(O)cc4C(=O)CC3C1CCC2O (stereo not drawn)
inactive: [1] -16.1% | [2] 7.6% | [3] 5.8% | [4] -29.8% | [5] -11.2% | [6] -17.6%

CCCCOC(OCCCC)C(C)(C)CN(C)C
inactive: [1] 14.9% | [2] 13.2% | [3] 13.4% | [4] 17.9% | [5] 7.15% | [6] 19.1%

O=C(Nc1ccccc1)c1cccn1-c1ccccc1
inactive: [1] 2.7% | [2] -13.1% | [3] 12.1% | [4] 13.5% | [5] -19% | [6] -2.95%

O=C(Nc1ccc(Cl)c(Cl)c1)c1ccc(C(=O)Nc2ccc(Cl)c(Cl)c2)cc1
inactive: [1] 8.35% | [2] 19.1% | [3] 25.1% | [4] -18.9% | [5] -4.85% | [6] 30.3%

CCOC(=O)/C(C)=C/CC1=C(O)c2ccccc2C(=O)C1=O
inactive: [1] 7.3% | [2] 23.7% | [3] 14.1% | [4] 16.2% | [5] 1.95% | [6] 16.8%

CC(C)CCOC(=O)NC(Nc1ccc(F)cc1)(C(F)(F)F)C(F)(F)F
inactive: [1] -10.6% | [2] -15.9% | [3] -40.5% | [4] -13.3% | [5] -5.2% | [6] -25.9%

Cc1ccc(C(=O)O)c(=O)[nH]1
inactive: [1] 3.65% | [2] -26.1% | [3] 5.3% | [4] 2.05% | [5] 7.3% | [6] -2%

O=C(NCC1CC1)c1ccccc1NC(=O)c1cc2ccccc2oc1=O
inactive: [1] -7.9% | [2] -8.25% | [3] 8.4% | [4] 9.85% | [5] 18.7% | [6] 19.8%

CCOC(=O)C(C)(Cc1cccc2ccccc12)C(=O)OCC
inactive: [1] -33.6% | [2] -19.3% | [3] 5.1% | [4] -54.2% | [5] 29.8% | [6] -24.9%

COCCCC(O)CNC(C)C (stereo not drawn)
inactive: [1] -11.2% | [2] 7.1% | [3] -16.4% | [4] -18.2% | [5] 0.95% | [6] -5.95%

COc1cc2c(cc1OCc1ccccc1)C(c1cc(OC)c(OC)c(OC)c1)=C1C(=O)OCC1C2 (stereo not drawn)
inactive: [1] 9.4% | [2] -1.1% | [3] -16.4% | [4] -7.2% | [5] -1.25% | [6] 1%

C=CCOC(=O)CCC(C#N)(C#N)CCC(=O)OCC=C
inactive: [1] -9.55% | [2] -7.1% | [3] -0.4% | [4] -25.8% | [5] 50.5% | [6] 15.3%

O=C(O)[C@@H]1[C@H](C(=O)O)[C@H](C(=O)O)C[C@@H]1C(=O)O
inactive: [1] 6.2% | [2] -33.9% | [3] -24.9% | [4] -1.85% | [5] -69% | [6] 20.1%
